The results in this text go back to PubChem BioAssay (NCI).

What all share (experiment): NCI-60 one-dose screen, 48 h (100 = growth as untreated, 0 = no growth, -100 = all killed)
Details in all cases: 10 µM unless noted

Test [1] deals with SR leukemia.
Test [2] deals with RPMI-8226 leukemia.
Test [3] concerns OVCAR-8 ovarian.
Test [4] has as its system OVCAR-5 ovarian.
Test [5] deals with SK-OV-3 ovarian.
Test [6] relates to IGROV1 ovarian.
Test [7] concerns OVCAR-3 ovarian.
The subject of test [8] is NCI/ADR-RES ovarian.
Test [9] has as its system BT-549 breast.
Test [10] concerns MDA-MB-435 melanoma.
Test [11] concerns SW-620 colon.
In test [12] the test system is MCF7 breast.
Test [13] has as its system HCT-116 colon.
For test [14], the system named is HCC-2998 colon.
Test [15] deals with KM12 colon.
The test system of test [16] is OVCAR-4 ovarian.
In test [17] the test system is HS 578T breast.
The test system of test [18] is T-47D breast.

Values joined by “and” are separate entries in the source; they are usually repeats but may differ in a detail not shown here. Equal values may be shown once. The panel holds about 83,000 compounds, 20% with a hit somewhere; the sample as a whole holds those more often.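 Cell lines were cultured in 96-well plates, exposed to a single compound concentration, and assessed for percent growth 48 hours later.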 Some compounds were tested as several samples or in several runs, with calls that do not always agree. Active and inactive are the calls of the source. How the source made its calls: active means growth percent below 10; inactive means the rest.

In the case of `CCC(=O)C(CC)c1cccc(OC)c1` (centres undefined), the growth is 96.7% (inactive) in test [1]; 101% (inactive) in test [2]; 105% (inactive) in [3]; 115% (inactive) in test [4]; 121% (inactive) in test [5]; 107% (inactive) in test [6]. Further, the growth was 117% (inactive) in test [7]; 101% (inactive) in test [8]; 105% (inactive) in test [9]; 101% (inactive) in test [10]; 105% (inactive) in test [11]; 104% (inactive) in test [12]. Further, the growth is 104% (inactive) in test [13], 112% (inactive) in test [14] and 111% (inactive) in [15].

For the compound `O=C(O)CN(CCN(CC(=O)O)CC(=O)O)CCN(CC(=O)O)CC(=O)O`, the growth in [1] is -21% (active) and 105% (inactive) and 101% (inactive); in test [2], 14.4% (inactive) and 102% (inactive) and 101% (inactive); in [3], -15.6% (active) and 97.9% (inactive) and 99.4% (inactive); in [16] it was 20.2% (inactive) and 105% (inactive) and 100% (inactive); in test [5], 0.709% (active) and 105% (inactive) and 108% (inactive); in [6], 15% (inactive). Also, the growth in test [7] is -17.3% (active) and 110% (inactive) and 108% (inactive); in test [17], 7.28% (active) and 134% (inactive); in test [8], -37.7% (active) and 110% (inactive) and 113% (inactive); in test [18], 9.23% (active) and 101% (inactive); in [9], -10.9% (active) and 92.1% (inactive); in test [10], 17.1% (inactive) and 101% (inactive). The growth in test [11] was 10.5% (inactive) and 109% (inactive); in test [12] it was 18% (inactive) and 85.5% (inactive) and 101% (inactive); in test [13], 3.66% (active) and 91.9% (inactive) and 100% (inactive); in test [14], 15.8% (inactive) and 105% (inactive) and 110% (inactive); in test [15] it was 15.9% (inactive) and 112% (inactive) and 108% (inactive).

On to `Nc1cc(-c2cccc(OC(F)(F)F)c2)nc2ccc(N3CCCC3)cc12`, for which the growth in [1] was -22.2% (active) and -23.6% (active) and -23.8% (active); in [2], 4.74% (active) and 17.6% (inactive) and 10.6% (inactive); in test [3], 11.4% (inactive) and 13.7% (inactive) and 7.39% (active); in test [4] it was 31.7% (inactive) and 38.4% (inactive) and 30.1% (inactive); in test [16] it was 52.5% (inactive) and 55.2% (inactive) and 56.6% (inactive); in [5] it was 36% (inactive) and 5.93% (active). Besides, the growth is 4.65% (active) and 2.53% (active) and -33% (active) in test [7]; -0.422% (active) and 13.7% (inactive) and 27.5% (inactive) in test [17]; 5.44% (active) and 3.14% (active) and 11.7% (inactive) in test [8]; 99.2% (inactive) and 100% (inactive) and 87.9% (inactive) in test [18]; -9.34% (active) and -21.4% (active) and -35.8% (active) in test [10]; 26.8% (inactive) and 32% (inactive) and 21.7% (inactive) in test [11]. Further, the growth in [12] was 15.4% (inactive) and 14.9% (inactive) and 15.8% (inactive); in test [13], 2.86% (active) and 5.92% (active) and 2.47% (active); in test [14] it was -31.7% (active) and 2.5% (active) and -33.8% (active); in [15], 10.1% (inactive) and 14.3% (inactive) and 3.24% (active).

For `CCCCCCCCCCCCCCCc1cc(O)ccc1N`, the growth in test [1] was 74.7% (inactive) and 37.7% (inactive); in [2] it was 39.9% (inactive) and 10.3% (inactive); in test [3] it was 87.8% (inactive) and 87.1% (inactive); in test [4] it was 92.7% (inactive) and 124% (inactive); in [5], 89.2% (inactive) and 69% (inactive); in [6], 16.5% (inactive) and 45.2% (inactive). Moreover, the growth in test [7] is 66.8% (inactive) and 50.9% (inactive); in [17] it was 107% (inactive) and 95.2% (inactive); in test [8] it was 72.1% (inactive) and 49.7% (inactive); in test [18], -5.74% (active) and -86.4% (active); in [9], -36.3% (active) and 12.7% (inactive); in test [10] it was 99.4% (inactive) and 87.2% (inactive). The growth in test [11] was 114% (inactive) and 108% (inactive); in test [12], 72.2% (inactive) and 35.3% (inactive); in test [13] it was 94.4% (inactive) and 91.4% (inactive); in test [14], 96.4% (inactive) and 101% (inactive); in [15] it was 64.2% (inactive) and 72% (inactive).

`Cc1ncsc1CCO`: the growth in test [1] is 104% (inactive) and 111% (inactive); in test [2], 106% (inactive) and 122% (inactive); in [3] it was 104% (inactive) and 97% (inactive); in test [16], 120% (inactive) and 116% (inactive); in test [5] it was 101% (inactive) and 110% (inactive); in test [6], 124% (inactive) and 107% (inactive). For the same compound, the growth is 124% (inactive) and 93.9% (inactive) in test [7]; 110% (inactive) and 101% (inactive) in test [17]; 108% (inactive) and 102% (inactive) in test [8]; 93.5% (inactive) and 94.4% (inactive) in test [18]; 101% (inactive) and 100% (inactive) in test [9]; 106% (inactive) and 104% (inactive) in test [10]. Also, the growth in [11] was 108% (inactive) and 101% (inactive); in test [12] it was 109% (inactive) and 96% (inactive); in test [13] it was 112% (inactive) and 102% (inactive); in test [14], 101% (inactive) and 109% (inactive); in test [15] it was 110% (inactive) and 98.1% (inactive).

Consider `O=C=NC(c1ccccc1)(c1ccccc1)c1ccccc1`, for which the growth is 96.2% (inactive) in [1]; 119% (inactive) in [2]; 97.4% (inactive) in test [3]; 99.1% (inactive) in test [4]; 115% (inactive) in [16]; 89.1% (inactive) in test [5]. For the same compound, the growth was 116% (inactive) in test [7]; 111% (inactive) in test [17]; 109% (inactive) in [8]; 103% (inactive) in test [9]; 108% (inactive) in [10]; 107% (inactive) in [11]. The growth in test [12] is 102% (inactive); in test [13], 93.5% (inactive); in test [14] it was 111% (inactive); in test [15], 103% (inactive).

Regarding `NC(=O)c1ccccc1OCC(O)CO` (centres undefined), the growth in test [1] was 94.9% (inactive); in test [2], 99% (inactive); in test [3], 104% (inactive); in [4], 99.5% (inactive); in test [5], 109% (inactive); in test [6], 108% (inactive). Besides, the growth in test [7] is 106% (inactive); in [17], 117% (inactive); in [8], 119% (inactive); in [18] it was 130% (inactive); in [9], 109% (inactive); in test [10], 90% (inactive). The growth in test [11] is 101% (inactive); in [12], 94.1% (inactive); in test [13] it was 112% (inactive); in test [14], 114% (inactive); in [15] it was 115% (inactive).

For the compound `Clc1ccc(SSc2ccc(Cl)cc2)cc1`, the growth is 104% (inactive) in test [1]; 102% (inactive) and 58.2% (inactive) in test [2]; 97.6% (inactive) and 86% (inactive) in test [3]; 103% (inactive) and 84.9% (inactive) in test [16]; 106% (inactive) and 125% (inactive) in [5]; 102% (inactive) and 83.4% (inactive) in test [6]. For the same compound, the growth in test [7] was 101% (inactive) and 110% (inactive); in test [17], 97.9% (inactive) and 93.4% (inactive); in [8], 99.2% (inactive) and 81.8% (inactive); in [18], 96.2% (inactive) and 103% (inactive); in test [9], 89% (inactive) and 9.06% (active); in test [10], 94% (inactive) and 100% (inactive). In addition, the growth was 97.3% (inactive) and 88.8% (inactive) in test [11]; 102% (inactive) and 75.1% (inactive) in [12]; 95.9% (inactive) and 71% (inactive) in test [13]; 96.8% (inactive) and 98% (inactive) in [14]; 107% (inactive) in test [15].

Consider `CC1=CCC2CC1C2(C)C` (centres undefined), for which the growth in [1] is 96.9% (inactive) and 91.4% (inactive); in [2], 137% (inactive) and 120% (inactive); in test [3] it was 97.7% (inactive) and 95.8% (inactive); in test [4], 80.1% (inactive) and 74.2% (inactive); in test [5] it was 114% (inactive) and 99% (inactive); in [6] it was 35.4% (inactive). For the same compound, the growth is 89.2% (inactive) and 95.1% (inactive) in [7]; 81.8% (inactive) in test [17]; 102% (inactive) and 81.8% (inactive) in [8]; 105% (inactive) and 102% (inactive) in test [18]; 71.6% (inactive) and 68.8% (inactive) in [9]; 98.3% (inactive) and 94.2% (inactive) in test [10]. The growth in test [11] was 101% (inactive) and 103% (inactive); in [12], 98.1% (inactive) and 91.6% (inactive); in [13], 92.2% (inactive); in test [14], 42.3% (inactive); in test [15], 100% (inactive) and 110% (inactive).
